Most compounds without a hit are left out; they make up all but 10% or so of the library.
JMJD2A Tudor – qHTS Assay for Inhibitors of JMJD2A-Tudor Domain; Lysine-specific demethylase 4A (Homo sapiens), O75164; AlphaScreen JMJD2A-Tudor / H3K4me3 peptide binding; Potency, µM (highest dose often 114 µM), for inactives: at the top dose activity change, negative = inhibition, usual class: inhibitors; 390,000 compounds, 4.4% hits; AID 504339, 2011; note: % is set by controls: 0 for no effect and ±100 for the full control effect; nearly all actives have a fitted effect of over 50% in size
GLS inhibitor – qHTS for Inhibitors of Glutaminase (GLS) | Glutaminase kidney isoform, mitochondrial (Homo sapiens), O94925 | GLS enzymatic activity, qHTS titration | Potency, µM (highest dose often 45.5 µM), without a hit: at the highest dose activity change, negative = inhibition, actives largely listed as inhibitors | 410,000 compounds, 0.21% hits | AID 624170, 2012; note: % is set by controls: 0 for no effect and ±100 for the full control effect
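Compounds were pin-transferred onto hKGA, after which L-glutamine (1 mM solution) and a detection mix of glutamate oxidase, HRP and Amplex Red were added. Initial and 30 min RT fluorescence reads were collected.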
BAZ2B inh – qHTS Assay for Inhibitors of BAZ2B | Bromodomain adjacent to zinc finger domain protein 2B (Homo sapiens), Q9UIF8 | 360,000 compounds, 4.4% hits | Potency, µM (titrated, usually from 114 µM), inactives show top-dose activity change, negative = inhibition, usual class: inhibitors | AID 504333, 2011 | AlphaScreen BAZ2B-H3K14Ac peptide displacement; note: % is set by controls: 0 for no effect and ±100 for the full control effect; nearly all actives have a fitted effect of over 60% in size
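Protein-peptide AlphaScreen: BAZ2B 50 nM, b-H3K14Ac 50 nM, 1x PBS pH 7.4 + 0.01% Tween-20. Preincubation 30 min RT; cpd 30 min RT (top 110 uM); beads 20 min RT, light-protected.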
HP1b binding inh – HTS for Inhibitors of HP1-beta Chromodomain Interactions with Methylated Histone Tails. Chromobox protein homolog 1 (Homo sapiens), P83916. AlphaScreen HP1-beta / biotin-H3K9me3 peptide binding. Potency, µM (top dose mostly 114 µM), for inactives: at the highest dose activity change, negative = inhibition, usual class: inhibitors. 390,000 compounds, 0.56% hits; note: nearly all actives have a fitted effect of over 70% in size
Target sequence (P83916 whole entry, looked up): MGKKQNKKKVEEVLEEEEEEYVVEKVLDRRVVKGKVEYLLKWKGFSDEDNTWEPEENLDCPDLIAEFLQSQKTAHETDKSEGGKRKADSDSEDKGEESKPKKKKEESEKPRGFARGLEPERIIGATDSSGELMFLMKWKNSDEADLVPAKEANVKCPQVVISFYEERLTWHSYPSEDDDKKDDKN
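AlphaScreen: HP1-beta (50 nM) preformed 30 min with biotin-H3(1-18)K9me3 peptide (50 nM) in PBS pH 7.4, 0.01% Tween-20. Compound added for 30 min at RT, then streptavidin donor/nickel chelate acceptor beads (10 ug/mL) for 30 min.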
G9a block – qHTS Assay for Inhibitors of Histone Lysine Methyltransferase G9a | Potency, µM (top dose mostly 102 µM), for inactives: at the highest dose activity, negative = inhibition, actives largely listed as inhibitors | AID 504332, 2011 | Histone-lysine N-methyltransferase EHMT2 (Homo sapiens), Q96KQ7 | 350,000 compounds, 8.8% hits | G9a H3K9 monomethylation, AlphaScreen, 2 h; note: % is set by controls: 0 for no effect and ±100 for the full control effect; nearly all actives have a fitted effect of over 75% in size
Target sequence (Q96KQ7 913-1193 limits assumed): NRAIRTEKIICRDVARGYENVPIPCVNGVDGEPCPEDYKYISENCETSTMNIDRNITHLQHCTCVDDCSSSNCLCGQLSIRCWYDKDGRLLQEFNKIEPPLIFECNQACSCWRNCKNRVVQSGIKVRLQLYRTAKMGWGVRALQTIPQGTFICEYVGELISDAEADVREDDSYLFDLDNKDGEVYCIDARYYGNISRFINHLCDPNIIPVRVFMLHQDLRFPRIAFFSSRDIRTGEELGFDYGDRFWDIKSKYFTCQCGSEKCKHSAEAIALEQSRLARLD
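Readings reflect AlphaScreen signal from monomethyl-H3K9 antibody detection. HMT at 20 nM; substrate b-H3K9 500 nM; cofactor SAM 20 uM; 2 h RT reaction; compounds tested as titrations in qHTS with 15 min preincubation.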
* = called active by the depositor; ? = inconclusive; · = no result shown; ! = repeats disagree; [ ] = remark or other dose. Calls come from the whole dose curve; as a rule, active = well fitted curve in the direction sought with a large enough effect; inconclusive = small, poorly fitted or top-dose-only effect, or another doubt; inactive = no such curve, though single readings can be large; an effect the other way counts as inactive or inconclusive. Potency is the fitted concentration of half-maximal effect.

SMILES	JMJD2A Tudor	GLS inhibitor	BAZ2B inh	HP1b binding inh	G9a block
CCOC(=O)c1c(C)[nH]c(C)c1C(=O)COc1ncnc2ccccc12	16µM*	0%	·	-22%	?
COc1ccc(N2CCN(CCCNC(=O)C(=O)c3c[nH]c4ccccc34)CC2)cc1	28µM*	22%	14µM*	50µM*	40µM*
COc1cccc(OC)c1OCCNC(C)(C)C	8.9µM*	6%	50µM*	-11%	·
Cc1cc(Nc2ccccc2C)n2nc(Cc3ccc(Cl)cc3)nc2n1	-19%	-8%	-16%	36%	-25%[59 µM]
Cc1ccc(NC(=O)Cc2ccccc2Cl)cc1S(=O)(=O)N(C)C	-7%	3%	25%	16%	-13%[59 µM]
CC(=O)Nc1cccc(/C(C)=N/Nc2ccc(S(=O)(=O)Nc3ccccc3C(=O)O)cc2[N+](=O)[O-])c1	35µM*	?	·	?	·
COc1ccc(-n2c(Cc3cccn3C)nnc2SCC(=O)Nc2cccc(NC(C)=O)c2)cc1	-28%	11%	?	1%	25%[2.33 µM]
CCCCC[n+]1cccc2c3ccccc3ccc21	?	0%	34%	14%	50µM*
CN1C(=O)/C(=C/c2ccccc2OCc2ccc(C(=O)O)cc2)NC1=S	?	20%	?	22%	?
O=c1ccc(S(=O)(=O)N2CCCC2)c[nH]1	-3%	15%	·	43%	·
Nc1ncnc2nc(SCC(=O)Nc3cccc(C(F)(F)F)c3)[nH]c12	-14%	-1%	-15%	29%	35µM*
CCOc1ccccc1NC(=S)NCCCn1ccnc1	-14%	5%	?	31%	1%
COc1cc(/C=N/n2c(-c3n[nH]c4c3CCC4)n[nH]c2=S)ccc1O	3.2µM*	-22%	-34%	?	?
O=C(C1CCCN(C2CC(=O)N(c3ccc(F)cc3)C2=O)C1)N1CCCC1 (stereo unspecified)	32µM*	0%	-9%	28%	45µM*
CCN(CC)C(=O)c1c[nH]c2ccc(S(=O)(=O)Nc3cc(C)cc(C)c3)cc2c1=O	?	0%	7%	54%	6%[59 µM]
C/C(=N\NC(N)=S)c1ccccc1	-16%	3%	-19%	-4%	?
O=C(CSc1ccccc1C(=O)N1CCN(c2ccccc2)CC1)N1CCCC1	3%	2%	-5%	43%	13µM*
CN1CCC(N(C)CC(=O)Nc2ccc3c(c2)OC(F)(F)O3)CC1	2µM*	1%	45µM*	?	·
OCCCc1cn(-c2ccccc2)c2ccccc12	-22%	0%	-2%	7%	5%
CC1=C(C(=O)OCc2ccccc2)C(c2ccc([N+](=O)[O-])cc2)NC(=O)N1CCCCCC(=O)O (stereo unspecified)	-12%	9%	-6%	30%	?
CCOC(=O)c1cc(S(=O)(=O)N2CCN(c3cccc(C)c3C)CC2)[nH]n1	-31%	12%	?	-2%[57 µM]	10µM*
O=C(CN1C(=O)CCC1=O)Nc1nc(-c2ccccn2)cs1	25µM*	3%	5.6µM*	27%	15%
CC(=O)N1CC2(c3ccccc3)CN(C(C)=O)CC(c3ccccc3)(C1)C2=O	-5%	-1%	-11%	53%	24%[59 µM]
Cc1cc(C)nc(Nc2cccc3ccccc23)n1	-8%	3%	-12%	21%	·
O=C(CSc1nnc(-c2ccncc2)o1)Nc1nncs1	32µM*	2%	-22%	18%	15%
SMILES	JMJD2A Tudor	GLS inhibitor	BAZ2B inh	HP1b binding inh	G9a block
O=C(CC1SC(=Nc2ccccc2)N(CCO)C1=O)Nc1ccccc1 (stereo unspecified)	-14%	-1%	8%	7%	·
Cc1ccc(C2(c3ccc(C)cc3)CC2C(=O)Nc2ccc([N+](=O)[O-])cc2O)cc1 (stereo unspecified)	?	1%	?	-32%	25µM*
CC1C(=O)N2CCCc3cc(S(=O)(=O)N4CCCCC4)cc1c32 (stereo unspecified)	4%	0%	10%	20%	-28%
O=C(CN1CCCc2ccccc21)N/N=C/c1ccccc1	-32%	3%	?	7%	45µM*
O=C(CN1CCN(c2ccccc2F)CC1)NCc1ccccc1	-14%	1%	-4%	22%	·
CC1(C)Cc2cccc(Oc3ccc(S(=O)(=O)N4CCCC4)cn3)c2O1	-9%	-10%	-6%	45%	0%
COc1ccccc1C(=O)NNC(=O)C(=O)NCc1ccccc1	?	13%	-34%	23%	28µM*
Cc1ccc(-c2cc(C(=O)N/N=C/c3c(C)nn(-c4ccccc4)c3C)[nH]n2)cc1	·	·	4%	·	-19%[59 µM]
CCc1ccccc1N(CC(=O)NCC1CCCO1)C(=O)CCC(=O)Nc1cc(C)on1 (stereo unspecified)	-18%	-3%	0%	9%	-6%
CC(=O)Nc1ccc2nc(NC(=O)c3cccnc3)sc2c1	-11%	2%	-23%	36%	-33%
Cc1ccc(N(Cc2ccccc2F)S(C)(=O)=O)cc1C	13%	1%	56µM*	33%	45%
CCCOc1ccc([N+](=O)[O-])c(N)c1	-26%	-2%	-11%	4%	20%[59 µM]
Cc1ccc(N=c2c([N+](=O)[O-])nn(-c3ccc4c(c3)OCCO4)n2O)c(Cl)c1	·	·	-27%	·	45µM*
COc1ccc(-c2nnc(SCC(=O)NCCc3ccccc3)o2)cc1	4%	-5%	-1%	57%	16%[59 µM]
N#CCCN(C(=S)Nc1ccc(S(=O)(=O)N2CCOCC2)cc1)c1ccccc1F	-12%	21%	2%	4%	45µM*
CC(=C/c1ccco1)/C=N/N1CCN(c2ccccc2)CC1	12%	·	?	20%	-8%
Cc1nn(-c2ccccc2)c(OC(=O)c2ccccc2Cl)c1S(=O)(=O)c1ccccc1	?	3%	?	16%	?
CCn1nc(C(=O)N2CCc3ccccc32)c2ccccc2c1=O	-12%	8%	2%	11%	-34%[0.501 µM]
Cc1cccc(NC(=O)CSCC(=O)N(CCC(C)C)c2c(N)n(Cc3ccccc3)c(=O)[nH]c2=O)c1	-5%	-7%	-15%	17%	40µM*
Cc1ccc(NC(=O)COc2cccc(/C=C3\SC(=S)N(CCC(=O)O)C3=O)c2)cc1Cl	-32%[11.4 µM]	9%	45µM*	-5%	2%[59 µM]
CN1CCN(c2ccc(S(=O)(=O)N3CCCCC3)cc2NC(=O)COc2ccc(F)cc2)CC1	?	-6%	?	-13%	28µM*
O=C(Nc1cccc(S(=O)(=O)NC2=NCCC2)c1)c1cc(-c2ccco2)nc2ccccc12	?	-5%	35µM*	?	40µM*
CCOc1ccc(C(=S)NC2CCCCC2)cc1OCC	79µM*	-17%	?	?	7.9µM*

Assay outcomes (PubChem BioAssay)
